Assay [1] addresses Atrial natriuretic peptide receptor 1 (Homo sapiens) (UniProt P16066). As to the kind of experiment: Natriuretic polypeptide receptor (hNpr1) antagonism - Pilot screen (AID 1347049; calls by dose curve;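 further: agonist-evoked cGMP luminescence read 20 min after hNppA addition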; further: potency means the concentration at half of the fitted maximal effect). A digest of the protocol:
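cGMP-sensor HEK293/hNpr1 cells, 1500/well, plated overnight at 37C. 2% GloSensor reagent, 2 h RT. Compound (23 nL pin transfer) 30 min RT, baseline luminescence pre-read. 0.1 nM hNppA, 20 min RT, post-read.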

The target of assay [2] is Atrial natriuretic peptide receptor 2 (Homo sapiens) (UniProt P20594). The assay is described as follows: Natriuretic polypeptide receptor (hNpr2) antagonism - Pilot subtype selectivity assay (AID 1347050; calls by dose curve; further: potency means the concentration at half of the fitted maximal effect). A digest of the protocol: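 Luminescence from a genetically encoded cGMP luciferase biosensor in hNpr2-expressing HEK293 cells is read before and 20 min after adding 1 nM hNppC. Test compounds, in interplate 1:5 titrations, are added 30-50 min ahead of the agonist.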
Atrial natriuretic peptide receptor 2 (Homo sapiens), sequence (P20594 whole entry, looked up): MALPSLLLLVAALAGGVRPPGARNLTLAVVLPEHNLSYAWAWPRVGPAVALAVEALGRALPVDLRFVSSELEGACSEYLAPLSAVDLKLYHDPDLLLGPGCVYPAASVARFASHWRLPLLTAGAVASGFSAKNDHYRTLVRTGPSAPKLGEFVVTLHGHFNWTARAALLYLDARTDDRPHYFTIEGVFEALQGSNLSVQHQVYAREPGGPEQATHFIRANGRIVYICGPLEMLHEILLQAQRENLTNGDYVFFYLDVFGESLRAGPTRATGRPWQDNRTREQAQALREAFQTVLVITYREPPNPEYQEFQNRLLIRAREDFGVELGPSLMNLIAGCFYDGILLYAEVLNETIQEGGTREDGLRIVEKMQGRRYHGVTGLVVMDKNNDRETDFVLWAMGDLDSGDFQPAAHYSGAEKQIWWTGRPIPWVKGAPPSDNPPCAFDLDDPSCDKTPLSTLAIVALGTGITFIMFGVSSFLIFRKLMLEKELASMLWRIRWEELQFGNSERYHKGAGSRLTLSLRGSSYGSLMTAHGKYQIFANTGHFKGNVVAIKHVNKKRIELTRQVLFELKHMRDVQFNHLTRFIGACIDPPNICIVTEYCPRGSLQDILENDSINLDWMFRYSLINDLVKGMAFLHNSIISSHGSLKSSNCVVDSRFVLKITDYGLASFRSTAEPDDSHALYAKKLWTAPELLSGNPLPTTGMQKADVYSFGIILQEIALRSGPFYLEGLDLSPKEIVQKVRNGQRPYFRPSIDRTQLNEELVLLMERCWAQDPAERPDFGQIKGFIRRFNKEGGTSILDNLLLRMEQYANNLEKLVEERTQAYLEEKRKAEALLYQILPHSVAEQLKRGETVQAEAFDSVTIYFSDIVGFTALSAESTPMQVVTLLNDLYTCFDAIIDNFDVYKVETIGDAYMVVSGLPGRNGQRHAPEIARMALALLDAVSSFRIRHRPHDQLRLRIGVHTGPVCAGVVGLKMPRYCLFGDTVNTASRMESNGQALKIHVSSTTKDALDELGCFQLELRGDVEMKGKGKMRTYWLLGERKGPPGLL

Assay [3] concerns the target Parathyroid hormone/parathyroid hormone-related peptide receptor (Homo sapiens) (UniProt Q03431). As to the kind of experiment: qHTS for PTHR1 Agonists: Optimization Screen against the NCGC LOPAC library (AID 1347079).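 Further: GloSensor cAMP luminescence in HEK-293 GP2 cells expressing human PTHR1 with IBMX.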 Summed up: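 Signal increase flags agonism. GP2 cells, derived from HEK-293, express human PTHR1 and a GloSensor cAMP construct.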
(qHTS replaces the single test concentration by a dilution series.)

Assay [4] in a line: NS1 protein of Zika virus - qHTS assay to identify small molecule inhibitors in human HEK 293 cells (AID 1347053). Further: series mostly up to about 46 µM; nearly all actives have a fitted effect of over 55% in size. Summed up: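 In this cell-based screen, HEK 293 cultures received compound for one hour before Zika MR766 at MOI = 0.5. NS1 was quantified 24 hours later by TR-FRET, normalized to virus-free wells and infected wells.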
Assay [5] concerns the target T1, Tyrosine-protein phosphatase non-receptor type substrate 1 (Homo sapiens) + Leukocyte surface antigen CD47 (Homo sapiens) (UniProt P78324+Q08722). The assay is described as follows: CD47-SIRPalpha protein protein interaction - LANCE assay qHTS validation (AID 1347057; active means well fitted curve in the direction sought with a large enough effect in the signal ratio, with a control signal flat, not every such curve was filed as active; the % refers to the signal ratio; further: series mostly up to about 38 µM). A digest of the protocol: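 Inhibition of soluble CD47/SIRPalpha ectodomain association by titrated compounds, measured as 665/615 nm time-resolved FRET ratio after sequential 30 min room-temperature incubations.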

The target of assay [6] is T1, Tyrosine-protein phosphatase non-receptor type substrate 1 (Homo sapiens) + Leukocyte surface antigen CD47 (Homo sapiens). As to the kind of experiment: CD47-SIRPalpha protein protein interaction - HTRF assay qHTS validation (AID 1347058; active means well fitted curve in the direction sought with a large enough effect in the signal ratio, not every such curve was filed as active; the % refers to the signal ratio; further: series mostly up to about 38 µM). Summed up:
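Soluble extracellular domains (6His-CD47, Avi-tag-biotinylated SIRPalpha) in PBS pH 7.4 with 0.05% IGEPAL CA-630. Compounds were preincubated 30 min at RT with CD47 and anti-His-Eu, then SIRPalpha and SAV-XL665 were added. TR-FRET 665/615 ratio.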
On the technique in general: Time-resolved FRET reads energy transfer from a long-lived donor to a nearby acceptor.

The target is the same in assay [7]. As to the kind of experiment: CD47-SIRPalpha protein protein interaction - Alpha assay qHTS validation (AID 1347059).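 Further: bead proximity luminescence from CD47 binding SIRPalpha after compound preincubation with SIRPalpha.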 Summed up:
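SIRPalpha-biotin 25 nM + cpd, 30 min RT, dark; add CD47-His 12.5 nM, 30 min; add Ni-NTA/SAV beads 10 ug/mL, 30 min; AlphaScreen. Buffer PBS pH 7.4 + 0.05% IGEPAL CA-630. Non-biotinylated SIRPalpha as control inhibitor.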

Records with an inconclusive call do not appear. Calls of active or inactive are those of the source. Unless noted, the call rests on the fitted dose curve; in most records, active means well fitted curve in the direction sought with a large enough effect; inconclusive means small, poorly fitted or top-dose-only effect, or another doubt; inactive means no such curve, though single readings can be large; an effect the other way counts as inactive or inconclusive.

T1 sequence (P78324 whole entry, looked up, the tested form may be a part): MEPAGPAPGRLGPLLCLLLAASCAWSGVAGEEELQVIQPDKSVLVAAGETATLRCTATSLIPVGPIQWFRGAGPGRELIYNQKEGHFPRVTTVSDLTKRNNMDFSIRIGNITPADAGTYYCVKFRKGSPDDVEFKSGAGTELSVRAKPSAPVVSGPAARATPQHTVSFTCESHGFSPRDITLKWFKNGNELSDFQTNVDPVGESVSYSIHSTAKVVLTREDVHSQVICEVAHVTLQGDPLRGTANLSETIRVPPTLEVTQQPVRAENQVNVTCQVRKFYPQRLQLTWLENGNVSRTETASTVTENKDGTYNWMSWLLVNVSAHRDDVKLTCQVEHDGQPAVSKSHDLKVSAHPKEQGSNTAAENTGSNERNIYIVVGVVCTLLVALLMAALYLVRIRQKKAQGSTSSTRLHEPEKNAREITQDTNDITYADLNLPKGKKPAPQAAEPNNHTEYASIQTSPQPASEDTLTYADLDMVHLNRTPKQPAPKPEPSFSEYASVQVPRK
T1 sequence (Q08722 whole entry, looked up, the tested form may be a part): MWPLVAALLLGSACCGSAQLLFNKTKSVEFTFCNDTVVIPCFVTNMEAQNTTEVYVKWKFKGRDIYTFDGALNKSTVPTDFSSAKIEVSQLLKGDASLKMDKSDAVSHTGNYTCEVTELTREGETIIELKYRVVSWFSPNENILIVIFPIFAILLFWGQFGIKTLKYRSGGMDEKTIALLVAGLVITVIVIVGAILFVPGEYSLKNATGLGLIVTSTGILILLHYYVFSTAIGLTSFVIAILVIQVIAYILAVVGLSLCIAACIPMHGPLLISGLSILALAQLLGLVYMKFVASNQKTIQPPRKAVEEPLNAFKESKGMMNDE
Atrial natriuretic peptide receptor 1 (Homo sapiens), sequence (P16066 whole entry, looked up): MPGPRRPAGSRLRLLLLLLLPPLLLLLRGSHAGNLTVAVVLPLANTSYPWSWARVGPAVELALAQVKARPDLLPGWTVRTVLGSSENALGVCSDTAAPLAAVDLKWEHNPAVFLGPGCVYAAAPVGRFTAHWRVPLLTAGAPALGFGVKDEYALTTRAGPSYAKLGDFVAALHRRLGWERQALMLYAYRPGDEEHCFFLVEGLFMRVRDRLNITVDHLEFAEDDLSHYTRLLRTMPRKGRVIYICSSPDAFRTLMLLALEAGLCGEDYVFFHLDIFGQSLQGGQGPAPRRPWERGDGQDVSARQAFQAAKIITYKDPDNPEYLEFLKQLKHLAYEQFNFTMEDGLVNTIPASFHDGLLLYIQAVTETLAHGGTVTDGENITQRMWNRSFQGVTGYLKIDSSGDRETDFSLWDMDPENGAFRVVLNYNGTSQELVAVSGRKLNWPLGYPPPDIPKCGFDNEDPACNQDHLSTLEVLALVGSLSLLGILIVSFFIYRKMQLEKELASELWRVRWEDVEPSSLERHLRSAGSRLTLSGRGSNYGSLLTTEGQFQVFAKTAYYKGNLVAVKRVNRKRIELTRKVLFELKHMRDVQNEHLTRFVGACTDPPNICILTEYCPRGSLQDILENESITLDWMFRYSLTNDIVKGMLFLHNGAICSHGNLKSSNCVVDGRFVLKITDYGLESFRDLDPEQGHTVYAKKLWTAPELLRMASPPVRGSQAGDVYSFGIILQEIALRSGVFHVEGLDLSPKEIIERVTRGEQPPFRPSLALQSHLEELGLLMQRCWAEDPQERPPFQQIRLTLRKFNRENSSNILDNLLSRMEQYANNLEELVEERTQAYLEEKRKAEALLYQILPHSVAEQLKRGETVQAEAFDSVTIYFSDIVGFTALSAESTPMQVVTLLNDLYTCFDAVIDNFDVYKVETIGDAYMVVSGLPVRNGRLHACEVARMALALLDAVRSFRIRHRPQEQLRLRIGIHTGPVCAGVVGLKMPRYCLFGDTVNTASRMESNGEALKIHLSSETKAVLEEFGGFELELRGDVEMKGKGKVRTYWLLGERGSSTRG
Parathyroid hormone/parathyroid hormone-related peptide receptor (Homo sapiens), sequence (Q03431 whole entry, looked up): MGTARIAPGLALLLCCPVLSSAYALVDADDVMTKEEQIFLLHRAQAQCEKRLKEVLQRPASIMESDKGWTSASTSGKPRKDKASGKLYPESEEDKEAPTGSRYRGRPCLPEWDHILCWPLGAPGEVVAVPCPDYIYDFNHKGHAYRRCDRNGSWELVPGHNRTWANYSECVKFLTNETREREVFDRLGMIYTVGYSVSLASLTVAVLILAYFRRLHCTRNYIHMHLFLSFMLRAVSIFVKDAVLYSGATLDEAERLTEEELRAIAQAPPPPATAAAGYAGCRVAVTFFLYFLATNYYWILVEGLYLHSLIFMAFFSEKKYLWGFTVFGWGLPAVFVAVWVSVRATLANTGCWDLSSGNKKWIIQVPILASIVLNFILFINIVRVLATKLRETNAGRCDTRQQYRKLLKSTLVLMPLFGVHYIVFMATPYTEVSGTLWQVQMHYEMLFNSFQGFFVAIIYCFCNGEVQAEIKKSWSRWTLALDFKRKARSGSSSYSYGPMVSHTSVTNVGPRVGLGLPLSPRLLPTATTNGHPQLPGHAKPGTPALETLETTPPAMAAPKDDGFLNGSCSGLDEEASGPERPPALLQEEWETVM

As to `COc1ccccc1N1CCN(CCCCNS(=O)(=O)c2cccc3c(N(C)C)cccc23)CC1`, the Potency entry in assay [1], in assay [2] and in assay [3] was “inactive” in each case.
On to `COc1ccccc1CNCCCCCCNCCCCCCCCNCCCCCCNCc1ccccc1OC`, for which the Potency entry in assay [1], in assay [4], in assay [5], in assay [7] and in assay [3] was “inactive” in each case. Besides, the outcome in assay [6] was inactive.
For `Fc1ccc(C(OCCCc2cnc[nH]2)c2ccc(F)cc2)cc1`, the Potency entry in assay [1], in assay [2], in assay [4], in assay [5] and in assay [3] was “inactive” throughout. For the same compound, in assay [6], the result was inactive.
As for `C[N+](C)(CCCCCC[N+](C)(C)CCCN1C(=O)c2cccc3cccc(c23)C1=O)CCCN1C(=O)c2cccc3cccc(c23)C1=O`, the Potency result in assay [1], in assay [2] and in assay [3] was “inactive” in each case.
As to `NC(N)=NC(=O)c1nc(Cl)c(N2CCCCCC2)nc1N`, the Potency result in assay [1], in assay [2], in assay [4], in assay [5], in assay [7] and in assay [3] was “inactive” in each case.
Take `c1ccc(-c2ccccn2)nc1`: the Potency entry in assay [1], in assay [2], in assay [4] and in assay [3] was “inactive” in each case.
As to `O=C(Nc1ccccc1)c1cc([N+](=O)[O-])ccc1Cl`, the Potency entry in assay [1], in assay [2], in assay [4], in assay [5], in assay [7] and in assay [3] was “inactive” throughout.
With `O=C(O)CCCC[C@@H]1CCSS1`, the Potency entry in assay [1], in assay [2], in assay [4] and in assay [3] was “inactive” each time.
As for `CN(C)c1nc(N)c(C(=O)N=C(N)N)nc1Cl`, the Potency entry in assay [1], in assay [2], in assay [4], in assay [5], in assay [7] and in assay [3] was “inactive” each time.
`CCCCCCCCCCCCCCCC(=O)OC(CC(=O)O)C[N+](C)(C)C` (stereo not given): the Potency result in assay [1], in assay [2], in assay [4], in assay [5] and in assay [3] was “inactive” throughout. The result in assay [6] was inactive.
Regarding `NC[C@H]1O[C@@H](n2cnc3c(N)ncnc32)[C@H](O)[C@@H]1O`, the Potency entry in assay [1], in assay [4], in assay [5], in assay [7] and in assay [3] was “inactive” throughout. Also, the result in assay [6] was inactive.
With `CC1CN(S(=O)(=O)c2cccc3cnccc23)CCN1` (stereo not given), the Potency entry in assay [1], in assay [2], in assay [4], in assay [5], in assay [7] and in assay [3] was “inactive” throughout. Also, in assay [6], the outcome was inactive.
`NCCCS(=O)(=O)O`: the Potency entry in assay [1], in assay [2], in assay [4], in assay [5], in assay [7] and in assay [3] was “inactive” in each case. Further, the result in assay [6] was inactive.
For `CN1C2CC(OC(=O)[C@H](CO)c3ccccc3)CC1C1OC12` (stereo not given in full), the Potency entry in assay [1], in assay [2], in assay [4] and in assay [3] was “inactive” each time.
For `NC[C@@H]1O[C@H](C23CC4CC(CC(C4)C2)C3)Cc2c1ccc(O)c2O`, the Potency result in assay [1], in assay [2], in assay [5] and in assay [3] was “inactive” in each case. Besides, the outcome in assay [6] was inactive.
For the compound `O=C(c1ccc(OCCCc2cnc[nH]2)cc1)C1CC1`, the Potency result in assay [1], in assay [2], in assay [4], in assay [5], in assay [7] and in assay [3] was “inactive” throughout. The result in assay [6] was inactive.
On to `O=C(/C=C/c1ccc(O)cc1)c1ccc(O)cc1O`, for which the Potency in assay [1] was 30.1 µM (active). Also, the Potency result in assay [4], in assay [5], in assay [7] and in assay [3] was “inactive” in each case.
Regarding `O=Nc1ccc2oc(=O)ccc2c1`, the Potency result in assay [1], in assay [4], in assay [5], in assay [7] and in assay [3] was “inactive” throughout.
On to `NO`, for which the Potency result in assay [1], in assay [2], in assay [4] and in assay [3] was “inactive” each time.
For the compound `Cn1ncc(S(=O)(=O)Cc2ccccc2)c(Br)c1=O`, the Potency entry in assay [1], in assay [4], in assay [5], in assay [7] and in assay [3] was “inactive” throughout. Moreover, the Potency in assay [2] was 11.7 µM (active).
Regarding `C=C[C@@H]1CN2CC[C@@H]1C[C@H]2[C@H](O)c1ccnc2ccc(OC)cc12`, the Potency result in assay [1], in assay [2], in assay [4] and in assay [3] was “inactive” each time.
On to `N[C@@H](CC(=O)O)C(=O)O`, for which the Potency entry in assay [1], in assay [2], in assay [4] and in assay [3] was “inactive” in each case.
For `COC1=C(OC)C(=O)c2ccccc2C1=O`, the Potency result in assay [2], in assay [4], in assay [5], in assay [7] and in assay [3] was “inactive” throughout.
Take `OC[C@H]1O[C@@H](n2cnc3c(NC4CCCCC4)ncnc32)[C@H](O)[C@@H]1O`: the Potency result in assay [2], in assay [4], in assay [5], in assay [7] and in assay [3] was “inactive” each time. The outcome in assay [6] was inactive.
Take `COCCOc1cc2nc[nH]c(=O)c2cc1OCCOC`: the Potency entry in assay [4], in assay [5] and in assay [7] was “inactive” throughout. The outcome in assay [6] was inactive.
In the case of `CC(C)c1cccc(C(C)C)c1N1C(=O)c2ccc(O)cc2C1=O`, the Potency entry in assay [4], in assay [5] and in assay [7] was “inactive” each time. Moreover, the outcome in assay [6] was inactive.
Regarding `Nc1nc(OCC2CCCCC2)c2[nH]cnc2n1`, the Potency entry in assay [4], in assay [5] and in assay [7] was “inactive” throughout. Moreover, the result in assay [6] was inactive.
Regarding `CC[C@@H](C)[C@H]1O[C@]2(CC[C@H]1C)C[C@@H]1C[C@@H](CC=C(C)[C@@H](O[C@H]3C[C@H](OC)[C@@H](O[C@H]4C[C@H](OC)[C@@H](O)[C@H](C)O4)[C@H](C)O3)[C@@H](C)C=CC=C3CO[C@@H]4[C@H](O)C(C)=C[C@@H](C(=O)O1)[C@]34O)O2`, the Potency entry in assay [2], in assay [5], in assay [7] and in assay [3] was “inactive” each time. Besides, the outcome in assay [6] was inactive.
Take `Fc1ccc2[nH]c(CN3CCN(c4ccccn4)CC3)cc2c1`: the Potency result in assay [4], in assay [5] and in assay [7] was “inactive” each time. Further, in assay [6], the result was inactive.
Take `Nc1ncnc2c1c(I)cn2[C@@H]1C[C@H](N)[C@@H](O)[C@H]1O`: the Potency entry in assay [1] and in assay [3] was “inactive” each time.
For the compound `C#CCN1C(C)=C(C(=O)OC)C(c2cccc([N+](=O)[O-])c2)C(C(=O)OCC)=C1C` (stereo not given), the Potency entry in assay [1] and in assay [3] was “inactive” each time.
Take `N#C/C(=C\c1ccc(-c2cc(Cl)ccc2Cl)o1)C(=O)Nc1cccc2ncccc12`: the Potency entry in assay [1], in assay [4], in assay [5], in assay [7] and in assay [3] was “inactive” in each case.
In the case of `O=C(c1cc(O)c(O)c([N+](=O)[O-])c1)c1ccccc1F`, the Potency result in assay [2], in assay [4], in assay [5], in assay [7] and in assay [3] was “inactive” in each case.

Source of the values: PubChem BioAssay (NCATS).
